Source: PubChem BioAssay (NCI)
About 79,000 compounds went through this panel and 15% of them were active in at least one assay; those are over-represented in the sample as a whole. Rule as the data show it: active = growth inhibition above about 70%; inactive = the rest.

How the values were obtained:
[1] = NCI Yeast Anticancer Drug Screen. Data for the rad50 strain (AID 155);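 also: 0% = growth of vehicle-only cultures of the same strain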; details: S. cerevisiae rad50 strain growth inhibition; at 50.0 µM; hits give high values
Summary of the method: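 Yeast carrying a defined DNA repair defect were exposed to test compounds, and growth was compared with vehicle-treated controls to give percent inhibition.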

[2] = NCI Yeast Anticancer Drug Screen. Data for the mec2-1 strain (AID 157); details: S. cerevisiae mec2-1 strain, at 50.0 µM, hits give high values
Summary of the method: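 Using mec2-1 yeast: add compound, measure growth, express inhibition versus vehicle-treated cultures.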

[3] = NCI Yeast Anticancer Drug Screen. Data for the sgs1 mgt1 strain (AID 161);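 also: 0% = growth of cultures given vehicle only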; details: S. cerevisiae sgs1 mgt1 strain, at 50.0 µM, hits give high values
Summary of the method: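 Percent growth inhibition was derived by comparing compound-exposed mutant yeast with vehicle-exposed cultures. The strain carries alterations in DNA damage repair.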

[4] = NCI Yeast Anticancer Drug Screen. Data for the cln2 rad14 strain (AID 165);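 also: 0% = growth equal to vehicle treated cultures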; details: S. cerevisiae cln2 rad14 strain, at 50.0 µM, hits give high values
Summary of the method: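 Yeast strain cln2 rad14, bearing defects in cell cycle control and DNA repair, serves as the test system; values reflect growth inhibition compared with vehicle.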

[5] = NCI Yeast Anticancer Drug Screen. Data for the bub3 strain (AID 167); details: S. cerevisiae bub3 mutant strain, at 50.0 µM, hits give high values
Summary of the method: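 Compounds were applied to a genetically altered yeast strain carrying a cell-cycle control defect. Growth inhibition was scored against vehicle-treated controls.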

[6] = NCI Yeast Anticancer Drug Screen. Data for the mlh1 rad18 strain (AID 175); details: S. cerevisiae mlh1 rad18 strain growth inhibition; at 50.0 µM; hits give high values
Summary of the method: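 Steps: expose repair-defective yeast to compound; measure growth; express inhibition against vehicle-treated controls.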

Measured: growth inhibition

Cc1ccc(N[N+](=O)[O-])nc1
inactive: [1] -7.25% | [2] 8.55% | [3] -1.15% | [4] -10.2% | [5] -3.15% | [6] 14%

CCC(C)(C)C(=O)Nc1cccc(OC(=O)NC)c1
inactive: [1] 2.1% | [2] -9.1% | [3] 9.85% | [4] -3.35% | [5] 13.2% | [6] -16.9%

COc1ccc2ccc([Se]c3ccc4ccc(OC)cc4c3)cc2c1
inactive: [1] -1.25% | [2] -22.4% | [3] -1.85% | [4] 4.45% | [5] 7.55% | [6] -1.1%
